Abeta rescue = qHTS for compounds that reverse cellular toxicity of Amyloid beta (A-beta) peptide in yeast: Primary Screen; hit rate 0.063% among 410,000; Potency, µM (doses to about 46.1 µM), hits mostly activators; yeast expressing A-beta42, growth rescue, OD600, 48 h; response scale: 0% DMSO, 100% iron-clioquinol control; note: nearly all actives have a fitted effect of over 55% in size
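Yeast growth medium received pinned compounds, then yeast cells expressing toxic A-beta were added; plates incubated at 30 C for 48 hr. Growth read as absorbance at 600 nm, normalized to DMSO and equimolar FeCl3 plus clioquinol controls.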
Rango-impB inh = qHTS Assay for Inhibitors of Rango (Ran-regulated importin-beta cargo) - Importin beta complex formation. Rango CFP/YFP FRET sensor + importin beta, 45 min. Importin subunit beta-1 (Homo sapiens), Q14974. Potency, µM (doses to about 92.2 µM). hit rate 0.031% among 340,000. AID 540263, 2011; calls by dose curve; note: nearly all actives have a fitted effect of over 15% in size
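FRET biosensor Rango (snurportin 1 IBB between N-terminal EYFP and C-terminal Cerulean), 50 nM in PBS/1 mM DTT/0.02% Tween-20/0.1% BSA, preincubated 5 min RT with compound; 0.125 microM importin beta added, 45 min RT, CFP/YFP FRET ratio read.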
aSyn yeast inh = qHTS of alpha-syn Inhibitors; Yeast expressing alpha-synuclein, growth rescue, BacTiter-Glo, 24 h; Potency, µM (top dose mostly 46.1 µM), usual class: activators; hit rate 0.14% among 370,000; AID 652106, 2013; note: nearly all actives have a fitted effect of over 65% in size
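Rescue of yeast growth: cells expressing toxic alpha-synuclein, induced in galactose at OD600 0.02, incubated with compound 24 h at 30 C. ATP luminescence quantified growth; inhibitors of toxicity appear as activators.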
TDP-43 yeast inh = qHTS of TDP-43 Inhibitors. AID 652104, 2013. hit rate 1.8% among 410,000. Potency, µM (highest dose often 46.1 µM), actives largely listed as activators. TDP-43 expressing yeast growth rescue, BacTiter-Glo, 24 h; note: nearly all actives have a fitted effect of over 50% in size
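Growth rescue of TDP-43-toxic yeast measured as ATP luminescence (BacTiter-Glo). Cells grown to mid-log in raffinose, induced in galactose at OD600=0.02, exposed to compound 24 hr at 30 deg C.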
Rango release inh = qHTS Assay for Inhibitors of RanGTP induced Rango (Ran-regulated importin-beta cargo) - Importin beta complex dissociation; Biochemical FRET Rango-importin beta, RanGTP-induced dissociation; Potency, µM (top dose mostly 46.1 µM); Snurportin-1 (Homo sapiens) + GTP-binding nuclear protein Ran (Homo sapiens) + Importin …; hit rate 0.071% among 340,000; calls by dose curve; note: nearly all actives have a fitted effect of over 45% in size
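Rango (0.1 uM)–importin beta (0.25 uM) complex; RanGTP-RCC1 trigger; 45 min RT; CFP/YFP FRET read.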
ASM inhibitor = Inhibitors of Secretory Acid Sphingomyelinase (S-ASM): qHTS | placental ASM, HMU-PC fluorogenic substrate, 60 min | Potency, µM (series often up to 57.5 µM), usual class: inhibitors | hit rate 0.006% among 340,000
Target sequence (P17405 47-631 limits assumed): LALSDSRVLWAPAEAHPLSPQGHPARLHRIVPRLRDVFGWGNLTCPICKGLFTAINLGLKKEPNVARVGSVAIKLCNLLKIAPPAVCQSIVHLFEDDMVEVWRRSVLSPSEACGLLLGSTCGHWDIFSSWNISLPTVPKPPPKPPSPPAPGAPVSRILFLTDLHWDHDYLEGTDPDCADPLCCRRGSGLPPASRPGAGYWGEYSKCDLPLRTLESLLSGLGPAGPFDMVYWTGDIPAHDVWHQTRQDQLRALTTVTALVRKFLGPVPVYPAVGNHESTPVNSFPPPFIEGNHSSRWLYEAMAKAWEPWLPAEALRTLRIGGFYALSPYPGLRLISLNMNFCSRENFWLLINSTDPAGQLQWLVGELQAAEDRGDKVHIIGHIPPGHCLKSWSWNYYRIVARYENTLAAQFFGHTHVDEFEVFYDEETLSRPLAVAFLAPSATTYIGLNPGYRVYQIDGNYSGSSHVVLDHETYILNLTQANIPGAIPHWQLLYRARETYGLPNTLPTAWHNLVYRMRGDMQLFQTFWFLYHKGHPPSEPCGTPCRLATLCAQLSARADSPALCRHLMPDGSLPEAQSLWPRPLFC
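HMU-PC0 cleavage (9 uM final) by human placental ASM, 60 min at 37 °C following 10 min compound exposure at RT; stopped at pH 10, fluorescence Ex 386/Em 447 nm.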
Each line names hits and unclear results; the compound was inactive in the other large screens. This is a sample that favours compounds with a hit; in the whole collection about 2% have one here. Unless noted, calls come from the whole dose curve; as a rule, active = well fitted curve in the direction sought with a large enough effect; inconclusive = small, poorly fitted or top-dose-only effect, or another doubt; inactive = no such curve, though single readings can be large; an effect the other way counts as inactive or inconclusive.

CC(=O)N1c2ccccc2C(=O)C1N1CCN(c2ccccc2F)CC1 (stereo not given)	Abeta rescue inconclusive, TDP-43 yeast inh 35.5µM (no result: Rango-impB inh, aSyn yeast inh, Rango release inh, ASM inhibitor)
CCOC(=O)c1noc2ncnc(NCc3ccccc3OC)c12	TDP-43 yeast inh 28µM (no result: Rango-impB inh, aSyn yeast inh, Rango release inh, ASM inhibitor)
Cc1nn(C(C)C(=O)N2CCN(c3ccc(Cl)cc3)CC2)c(=O)c2cc3occc3n12 (stereo not given)	TDP-43 yeast inh inconclusive (no result: Rango-impB inh, aSyn yeast inh, Rango release inh, ASM inhibitor)
COc1ccc(N2CCN(C(=O)c3ccc(CS(=O)c4cccc(Cl)c4)o3)CC2)cc1 (stereo not given)	none (no result: Rango-impB inh, Rango release inh, ASM inhibitor)
COc1ccc([C@H]2CC(=O)C=C(c3ccc4ncccc4c3)C2)cc1	TDP-43 yeast inh inconclusive
O=C1CC(c2ccccc2)CC(=O)C1Sc1ccc(Cl)cc1 (stereo not given)	TDP-43 yeast inh 10µM
O=C(NN=C(c1ccccc1)c1ccccn1)c1ccccc1	none
O=C(OCn1nnc2ccccc2c1=O)c1ccc(O)cc1	aSyn yeast inh inconclusive
CC1=C(C(=O)OCc2ccccc2)C(c2ccccc2Cl)NC(=O)N1CCCCCC(=O)O (stereo not given)	Rango-impB inh inconclusive, TDP-43 yeast inh 35.5µM
Cc1ccc(C2=CC(=O)C[C@H](c3ccc(Cl)cc3)C2)cc1	TDP-43 yeast inh 16µM
COc1ccc2cc3cc(C(=O)N(C)C4CCCCC4)oc3nc2c1	TDP-43 yeast inh 17.8µM
CC(=O)c1ccc(NC(=O)CN(C)S(=O)(=O)c2cccc3nsnc23)cc1	none (no result: Rango-impB inh, aSyn yeast inh, Rango release inh, ASM inhibitor)
Cc1ccc(C)c(N2CCN(C(=O)c3ccc4nsnc4c3)CC2)c1	TDP-43 yeast inh 11µM
Cc1cc(C(F)F)n2nc(C(=O)Nc3c(C)cccc3C)nc2n1	none (no result: Rango-impB inh, aSyn yeast inh, Rango release inh, ASM inhibitor)
CCOC(=O)c1sc(NNC(=O)c2ccc(F)cc2)nc1C	Abeta rescue inconclusive, aSyn yeast inh inconclusive, TDP-43 yeast inh 14µM
CC(=O)Nc1ccc(NCN2C(=O)[C@@H]3[C@H]4CC[C@H](C4)[C@@H]3C2=O)cc1	TDP-43 yeast inh 6.31µM
Cc1cccc(N(CC(=O)NCCSCc2cccc(Cl)c2)S(=O)(=O)c2ccccc2)c1C	none (no result: Rango-impB inh, aSyn yeast inh, Rango release inh, ASM inhibitor)
OC(c1ccccc1)c1nc(-c2ccc(Cl)cc2)cs1 (stereo not given)	aSyn yeast inh inconclusive, TDP-43 yeast inh 35µM (no result: Rango-impB inh, Rango release inh, ASM inhibitor)
Cc1ccc(C)c(N2CCN(C(=O)c3cc(S(=O)(=O)N4CCCC4)c[nH]3)CC2)c1	none (no result: Rango-impB inh, aSyn yeast inh, Rango release inh, ASM inhibitor)
COc1ccc(C(=O)OCn2nnc3ccccc3c2=O)cc1	aSyn yeast inh inconclusive, TDP-43 yeast inh 17.8µM
Cc1ccc(CNC(=O)Cn2c3ncccc3c(=O)n2-c2ccccc2)cc1	none (no result: Rango-impB inh, aSyn yeast inh, Rango release inh, ASM inhibitor)
COc1ccc(-n2c(C)nc3sc4c(c3c2=O)CCC4)cc1	TDP-43 yeast inh 12.6µM
Cc1cc(Cl)ccc1-c1nc(NC(C)C)nc2ccsc12	aSyn yeast inh inconclusive, TDP-43 yeast inh 35.5µM (no result: Rango-impB inh, Rango release inh, ASM inhibitor)
O=[N+]([O-])c1ccc(O/N=[N+](\[O-])N2CCCC2)c([N+](=O)[O-])c1	none (no result: Abeta rescue, Rango-impB inh, TDP-43 yeast inh, Rango release inh, ASM inhibitor)
CCN(Cc1ccccc1)C(=O)c1cc2ccc3cccnc3c2[nH]1	TDP-43 yeast inh inconclusive (no result: Rango-impB inh, aSyn yeast inh, Rango release inh, ASM inhibitor)
O=C(COC(=O)/C=C/c1ccco1)NCc1ccc(Cl)cc1	TDP-43 yeast inh 10µM
CC(=O)c1ccc(NC(=O)Cn2ncc3c(C)n(Cc4ccc(F)cc4)c(C)c3c2=O)cc1	none (no result: Rango-impB inh, aSyn yeast inh, Rango release inh, ASM inhibitor)
O=C(CCl)NCc1cc(-c2ccc(Cl)cc2)no1	TDP-43 yeast inh 10µM
CN(C(=O)C1CCCN(c2ncnc3c2nc2n3CCCCC2)C1)c1cccc(Cl)c1 (stereo not given)	TDP-43 yeast inh 15.8µM
O=C(COC(=O)/C=C/c1ccco1)NCc1ccccc1	none
Cc1ccc(C(=O)Oc2ccc(Cl)c3cccnc23)cc1[N+](=O)[O-]	TDP-43 yeast inh inconclusive
CCOC(=O)c1sc(NNC(=O)c2ccc(C)cc2)nc1C	none
Cc1cc(Cl)ccc1-c1nc(NCc2ccccc2)nc2ccsc12	TDP-43 yeast inh inconclusive (no result: Rango-impB inh, Rango release inh, ASM inhibitor)
CCCNC(=O)N1CCN(S(=O)(=O)c2ccc3c(ccn3C)c2)CC1	none (no result: Rango-impB inh, Rango release inh, ASM inhibitor)
